Records with an inconclusive call do not appear. Calls of active or inactive are those of the source. Unless noted, calls follow the shape of the dose curve; as a rule, active = well fitted curve in the direction sought with a large enough effect in the repeat runs; inconclusive = weak or mixed curves; inactive = no such curve, though single readings can be large; an effect the other way counts as inactive or inconclusive.
Key:
[1] = qHTS assay to identify small molecule antagonists of the glucocorticoid receptor (GR) signaling pathway - cell viability counter screen (AID 720693); also: nearly all actives have a fitted effect of over 55% in size
[2] = qHTS assay for identifying genotoxic compounds that show differential cytotoxicity against isogenic chicken DT40 cell lines with known DNA damage response pathways - wild type cell line (AID 743012); also: nearly all actives have a fitted effect of over 60% in size; also: potency is read from the fitted curve at half-maximal effect
Summary of the method: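 Luminescent ATP viability signal (CellTiter-Glo, 30 min RT) recorded after wild type DT40 cells were incubated with compounds for 40 h at 37 C/5% CO2.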

[3] = qHTS assay for identifying genotoxic compounds that show differential cytotoxicity against isogenic chicken DT40 cell lines with known DNA damage response pathways - Rev3 mutant cell line (AID 743014); also: nearly all actives have a fitted effect of over 55% in size; also: potency is read from the fitted curve at half-maximal effect
[4] = qHTS assay for identifying genotoxic compounds that show differential cytotoxicity against isogenic chicken DT40 cell lines with known DNA damage response pathways - Rad54/Ku70 mutant cell line (AID 743015); also: nearly all actives have a fitted effect of over 60% in size; also: potency is read from the fitted curve at half-maximal effect
[5] = target: Androgen receptor (Homo sapiens) (UniProt P10275); assay: qHTS assay to identify small molecule agonists of the androgen receptor (AR) signaling pathway (AID 743036; active = well fitted activation curve with a large enough effect in the signal ratio in the repeat runs, with a control signal flat, not every such curve was filed as active; the % refers to the signal ratio)
Summary of the method: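 Screening used 2,000 AR-bla HEK293 cells per well, treated 16 h at 37C with test compounds in DMSO alongside positive and DMSO-only controls; beta-lactamase activity was then read by LiveBLAzer B/G FRET fluorescence after 2 h at room temperature.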

[6] = target: Androgen receptor (Homo sapiens) (UniProt P10275); assay: qHTS assay to identify small molecule agonists of the androgen receptor (AR) signaling pathway using the MDA cell line (AID 743040; also: nearly all actives have a fitted effect of over 20% in size)
Summary of the method: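 Cell-based luciferase reporter: MDA-kb2, MMTV promoter (AR + GR response elements). 16 h compound exposure at 37C; ONE-Glo, 30 min RT, luminescence.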

[7] = qHTS assay to identify small molecule antagonists of the androgen receptor (AR) signaling pathway using the MDA cell line - cell viability counter screen (AID 743041; also: nearly all actives have a fitted effect of over 45% in size; also: potency is read from the fitted curve at half-maximal effect)
Summary of the method: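 In this qHTS counter assay, fluorescence intensity after CellTiter-Fluor addition indicated viability of MDA-kb2 AR-luc cells given compounds and R1881 for 16 h at 37C.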

[8] = qHTS assay to identify small molecule antagonists of the thyroid receptor (TR) signaling pathway - cell viability counter screen (AID 743064); also: nearly all actives have a fitted effect of over 50% in size; also: potency is read from the fitted curve at half-maximal effect
Summary of the method: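 Viability of T3-stimulated (1 nM final) GH3.TRE-Luc cells is measured by CellTiter-Fluor fluorescence after 23.5 h compound exposure at 37 °C plus 30 min reagent incubation.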

[9] = target: Androgen receptor (Homo sapiens) (UniProt P10275); assay: qHTS assay to identify small molecule antagonists of the androgen receptor (AR) signaling pathway (AID 743035; active = well fitted inhibition curve with a large enough effect in the signal ratio in the repeat runs, not every such curve was filed as active; the % refers to the signal ratio)
Summary of the method: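 Quantitative HTS of the Tox21 10K library used HEK293 AR-UAS-bla cells stimulated with R1881 alongside compound for 16 h at 37C, followed by beta-lactamase FRET detection (LiveBLAzer B/G, 2 h, RT).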

[10] = qHTS assay to identify small molecule antagonists of the androgen receptor (AR) signaling pathway - cell viability counter screen (AID 743033; also: nearly all actives have a fitted effect of over 45% in size)

Measured: Potency

Chain of Androgen receptor (Homo sapiens) (P10275 whole entry, looked up): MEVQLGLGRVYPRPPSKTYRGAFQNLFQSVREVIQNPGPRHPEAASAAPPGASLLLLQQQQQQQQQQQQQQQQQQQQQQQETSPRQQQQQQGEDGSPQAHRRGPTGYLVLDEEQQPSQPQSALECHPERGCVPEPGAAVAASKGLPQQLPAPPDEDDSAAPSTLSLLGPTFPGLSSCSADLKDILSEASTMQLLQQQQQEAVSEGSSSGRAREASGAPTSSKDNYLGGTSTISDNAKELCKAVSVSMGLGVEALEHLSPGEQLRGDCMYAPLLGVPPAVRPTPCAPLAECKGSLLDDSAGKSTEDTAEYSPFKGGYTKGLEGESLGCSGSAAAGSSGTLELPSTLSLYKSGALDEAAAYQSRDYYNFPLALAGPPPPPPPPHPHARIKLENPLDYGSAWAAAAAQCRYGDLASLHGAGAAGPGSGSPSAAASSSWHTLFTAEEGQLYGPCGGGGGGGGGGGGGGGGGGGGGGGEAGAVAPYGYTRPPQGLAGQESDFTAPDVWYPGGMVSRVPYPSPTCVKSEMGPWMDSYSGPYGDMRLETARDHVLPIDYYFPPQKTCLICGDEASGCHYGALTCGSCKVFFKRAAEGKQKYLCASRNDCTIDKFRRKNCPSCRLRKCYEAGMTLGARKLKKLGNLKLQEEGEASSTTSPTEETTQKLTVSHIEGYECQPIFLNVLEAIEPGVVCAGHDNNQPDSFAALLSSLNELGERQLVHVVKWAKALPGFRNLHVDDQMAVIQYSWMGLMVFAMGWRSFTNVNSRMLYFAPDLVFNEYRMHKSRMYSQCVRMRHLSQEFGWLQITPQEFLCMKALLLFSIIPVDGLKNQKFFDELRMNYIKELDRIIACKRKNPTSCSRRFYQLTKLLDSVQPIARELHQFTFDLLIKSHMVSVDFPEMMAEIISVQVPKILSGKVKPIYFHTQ

Cc1ncc(CSSCc2cnc(C)c(O)c2CO)c(CO)c1O
not listed: [9] | [10]
inactive: all other assays above

C=CCn1c(=O)n([C@@H]2O[C@H](CO)[C@@H](O)[C@H]2O)c2nc(N)[nH]c(=O)c21
not listed: [10]
inactive: all other assays above

CCC(C)OC(=O)N1CCCCC1CCO (configuration not stated)
inactive: [1] | [2] | [3] | [4] | [7] | [8]

CCCC(C)C(=O)O (configuration not stated)
inactive: [1] | [2] | [3] | [4] | [7] | [8]

COc1ccc(NC(C)=O)cc1
not listed: [7] | [8] | [10]
inactive: all other assays above

OCCCCCCO
inactive: [1] | [2] | [3] | [4] | [7] | [8]

CC(C)COC(=O)c1ccccc1O
active: [3] 24.3 µM
inactive: [1] | [2] | [4] | [10] | [8]

CC(=O)c1ccc(C)cc1
inactive: [1] | [2] | [4] | [10] | [7]

CCN1CCCC1CNC(=O)c1cc(S(N)(=O)=O)ccc1OC (configuration not stated)
not listed: [3]
inactive: all other assays above

CCCCCCCCCCC1CO1 (configuration not stated)
active: [2] 61.1 µM | [3] 68.6 µM
inactive: [1] | [10] | [7] | [8]

COc1cccc(Br)c1
not listed: [3]
inactive: all other assays above

CCCCCN(CCCCC)C(=O)C(CCC(=O)O)NC(=O)c1ccc(Cl)c(Cl)c1 (configuration not stated)
not listed: [3] | [9]
inactive: all other assays above

CCCCC1CCCCC(=O)O1 (configuration not stated)
inactive: [1] | [2] | [3] | [4] | [7] | [8]

CC(C)=CCC/C(C)=C/C(=O)O
inactive: [1] | [2] | [3] | [4] | [7] | [8]

CCCCCCOC(=O)CC(CC(=O)OCCCCCC)(OC(=O)CCC)C(=O)OCCCCCC
not listed: [8] | [9] | [10]
inactive: all other assays above

CN(C)C(=O)C(CCN1CCC(O)(c2ccc(Cl)cc2)CC1)(c1ccccc1)c1ccccc1
inactive: [1]
active: [2] 5.96 µM | [3] 10.6 µM | [4] 10.6 µM | [7] 24.8 µM | [8] 8.41 µM

CCCCOCC(C)OCC(C)O (configuration not stated)
inactive: [1] | [2] | [3] | [4] | [7]

CC(C)(O)C(=O)c1ccc(OCCO)cc1
inactive: [1] | [2] | [3] | [4] | [7]

C1CCCCCCCCCCC1
not listed: [3] | [9]
inactive: all other assays above

NC(CS)C(=O)O (configuration not stated)
inactive: [1] | [2] | [3] | [4] | [8]

O=C(O)/C=C/c1ccc(Cn2ccnc2)cc1
inactive: [1] | [2] | [4] | [10] | [7] | [8]

COC(=O)CCCC(=O)O
inactive: [1] | [2] | [4] | [10] | [8]

CC(C)[C@H](N)C(=O)OCCOCn1cnc2c(=O)[nH]c(N)nc21
inactive: [1] | [10] | [7] | [8]
active: [2] 11.9 µM | [4] 26.6 µM

C[C@H]1O[C@@H](n2cc(F)c(=O)[nH]c2=O)[C@H](O)[C@@H]1O
active: [2] 21.1 µM | [4] 23.7 µM
inactive: [1] | [7] | [8]

O=C1C(CCS(=O)c2ccccc2)C(=O)N(c2ccccc2)N1c1ccccc1 (configuration not stated)
inactive: [1] | [2] | [4] | [10] | [7] | [8]

C#CC(C)(O)CC(C)C (configuration not stated)
inactive: [1] | [2] | [4] | [10] | [8]

COc1cc(C)cc(O)c1
inactive: [1] | [2] | [4] | [8]

CC(C)=CC(=O)O
inactive: [1] | [2] | [4] | [10] | [7] | [8]

CC1=CC(C)C(C=O)C(C)C1 (configuration not stated)
inactive: [1] | [2] | [7] | [8]

CC12CCC(CC1=O)C2(C)C (configuration not stated)
inactive: [1] | [2] | [4] | [10] | [7] | [8]

N#CC1(O)CCCCC1
inactive: [1] | [2] | [4] | [10] | [7] | [8]

NCCN1CCNC1=O
inactive: [1] | [2] | [4] | [10] | [7] | [8]

CCC(C(=O)NC(N)=O)c1ccccc1 (configuration not stated)
inactive: [1] | [2] | [4] | [8]

Reference: PubChem BioAssay (Tox21)
